Reference: publication PMC4336329 (PLoS ONE, 2015)
The whole screen tested about 310,000 compounds, of which about 2,200 (0.71%) showed an effect of 50% or more. The effect is printed as a negative number. This is one part of a sample in which strong results are shown more often than they occur.

These compounds were tested against human ether-à-go-go-related gene (hERG) potassium channel (human, UniProt Q12809) (assay: primary screen, population patch clamp on CHO cells stably expressing hERG; higher = less effect of the substance).
Procedure: Briefly, Chinese hamster ovary (CHO) cells stably expressing the hERG channel were dislodged from tissue culture flasks and dispensed into PPC plates. […] During the recording, background leak currents were estimated by a 100 ms step to -80 mV from an initial holding potential of -70 mV and subtracted from the subsequent current measurement. The campaign was conducted in two phases using slight differences in recording protocol. In the first phase, the initial voltage pulse used a 100 ms step to -30 mV from a holding potential of -70 mV, a 2 s conditioning step to +25 mV, and a 2 s test step to -30 mV. During the second phase of the screen, the potential during the conditioning step was raised to +45 mV. In both phases of the campaign, a secondary voltage pulse was applied using the same parameters as the second phase initial pulse. The initial and secondary pulses were applied in the absence of compound, and upon application of 1 μM and 10 μM test concentrations. Small molecule effects on hERG current density were quantified by […].

Chain of human ether-à-go-go-related gene (hERG) potassium channel (Q12809 whole entry, looked up): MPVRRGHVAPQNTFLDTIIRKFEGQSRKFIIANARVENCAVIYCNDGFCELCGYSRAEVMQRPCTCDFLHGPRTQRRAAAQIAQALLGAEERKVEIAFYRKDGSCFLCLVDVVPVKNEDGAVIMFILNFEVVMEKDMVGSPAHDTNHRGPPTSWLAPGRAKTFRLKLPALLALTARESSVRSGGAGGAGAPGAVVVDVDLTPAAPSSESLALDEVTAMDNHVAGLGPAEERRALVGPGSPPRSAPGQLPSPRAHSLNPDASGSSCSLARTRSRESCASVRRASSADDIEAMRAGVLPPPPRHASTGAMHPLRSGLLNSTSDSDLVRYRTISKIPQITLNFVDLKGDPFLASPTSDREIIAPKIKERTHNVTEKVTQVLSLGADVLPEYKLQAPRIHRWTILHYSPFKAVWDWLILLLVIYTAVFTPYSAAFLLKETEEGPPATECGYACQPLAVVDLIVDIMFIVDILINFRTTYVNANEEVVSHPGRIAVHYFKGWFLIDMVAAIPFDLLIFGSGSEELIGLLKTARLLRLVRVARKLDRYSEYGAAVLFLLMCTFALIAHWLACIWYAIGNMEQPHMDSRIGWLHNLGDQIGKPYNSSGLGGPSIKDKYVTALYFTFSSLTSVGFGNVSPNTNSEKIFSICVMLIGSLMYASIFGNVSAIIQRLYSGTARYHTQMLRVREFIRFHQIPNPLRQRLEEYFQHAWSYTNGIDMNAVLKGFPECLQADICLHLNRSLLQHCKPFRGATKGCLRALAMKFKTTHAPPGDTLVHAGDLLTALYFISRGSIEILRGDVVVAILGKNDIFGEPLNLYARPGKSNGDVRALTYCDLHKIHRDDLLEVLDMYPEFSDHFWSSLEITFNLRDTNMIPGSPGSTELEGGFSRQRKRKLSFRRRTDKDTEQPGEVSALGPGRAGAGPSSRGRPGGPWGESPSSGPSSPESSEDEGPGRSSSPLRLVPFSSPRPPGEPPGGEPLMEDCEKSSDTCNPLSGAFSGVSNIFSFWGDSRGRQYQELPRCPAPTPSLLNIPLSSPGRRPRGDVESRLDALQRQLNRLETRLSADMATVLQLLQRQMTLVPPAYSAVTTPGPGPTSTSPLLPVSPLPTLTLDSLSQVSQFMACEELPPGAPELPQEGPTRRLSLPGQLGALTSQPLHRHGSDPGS

Row | SMILES | hERG current change (%, negative = inhibition) at 1uM [%]
1 | CCCCNC(=O)N1CCN(c2ccccc2OC)CC1 | 5.81
2 | CN(C)c1ccc(/C=N/NC(=O)C(O)(c2ccccc2)c2ccccc2)o1 | -5.86
3 | CCOS(=O)(=O)[O-].CC[n+]1c(/C=C/Nc2ccccc2)oc2ccc(OC)cc21 | -68.8
4 | O=C(CN1CCOCC1)Nc1ccc([N+](=O)[O-])cc1Br | -11.7
5 | CCCCCNCC(=O)Nc1cc(C(F)(F)F)ccc1OCCOC | -5.74
6 | CC1(c2ccc(OC(F)F)cc2)NC(=O)N(CC(=O)Nc2ccc(F)cc2)C1=O (stereo not shown) | -15.6
7 | O=C(O)C1C2C=CC(C2)C1C(=O)NCc1ccoc1 (stereo not shown) | 14.3
8 | Oc1c(Br)cc(Br)cc1C=Nc1ccc2c(c1)OCCO2 | 12.2
9 | N#Cc1ncc(-c2ccc3c(c2)OCCOCCOCCOCCO3)nc1C#N | -63.6
10 | O=C(OCc1ccc([N+](=O)[O-])cc1)C1CC(=O)N(c2ccccc2)C1 (stereo not shown) | -36
11 | COc1ncnc2c1oc1nc(CC(C)C)c3c(c12)CC(C)(C)OC3 | -10.6
12 | CC(C)(C)OC(=O)N[C@@H](Cc1ccccc1)c1nnc(S(=O)(=O)Cc2ccccc2)o1 | 5.19
13 | C/C(=N\NC(=O)CN1CCN(Cc2ccccc2)CC1)c1cccs1 | -2.13
14 | COc1ccc(CCC(C)NCCc2ccc(Cl)cc2Cl)cc1 (stereo not shown) | -50.1
15 | O=C(CSc1nnc(-c2cccs2)n1-c1ccccc1)NCc1ccco1 | -65.9
16 | Cc1ccccc1OCCN=Cc1c(O)n(C)c(=O)n(C)c1=O | 10.2
17 | CCc1cc(C(=O)N/N=C/c2ccc(O)cc2)c2ccccc2n1 | 9.78
18 | CC(Oc1ccc(Cl)cc1)C(=O)Nc1ccccc1C(=O)N1CCOCC1 (stereo not shown) | -1.27
19 | O=C(NCCCn1ccnc1)/C(=C\c1cccs1)NC(=O)c1cccs1 | -27.6
20 | Cc1ccc(OCC(O)CN2CCC(Cc3ccccc3)CC2)c(C)c1.Cl (stereo not shown) | -49.9
21 | CCN(CC)c1ccc(NC(=O)CN2CCN(CC(=O)Nc3ccc(F)cc3)CC2)cc1 | -84.5
22 | Cc1cc(N2CCN(C/C=C/c3ccccc3)CC2)n2ncnc2n1 | -52.2
23 | Cc1ccc(S(=O)(=O)c2cc3c(=O)n4cccc(C)c4nc3n(C3CCCCC3)c2=N)cc1 | 8.4
24 | CCOC(=O)CSc1c(-c2ccc(Cl)cc2)[nH]c2ccccc12 | 1.02
25 | Cc1ccc(N2CC(C(=O)Nc3ccccc3C(=O)NC3CCCCC3)CC2=O)cc1 (stereo not shown) | 5.42

Row | SMILES | hERG current change (%, negative = inhibition) at 1uM [%]
26 | CCNC(=O)N(CCOC)CC1CCCN(C2Cc3ccccc3C2)C1 (stereo not shown) | 11.7
27 | Cc1ccccc1CSc1nnc(-c2ccccn2)n1C | 10.8
28 | O=C(NCc1ccco1)/C(=C/c1ccc([N+](=O)[O-])cc1)NC(=O)c1ccco1 | -50.4
29 | Cc1ccc(N(CC(O)CN2CCCC2)S(=O)(=O)c2ccc(C)cc2)cc1.Cl (stereo not shown) | -81.7
30 | COc1ccc(CN2CCN(C(C)C(=O)N3CCc4ccccc43)CC2)cc1OC (stereo not shown) | -52.3
31 | COc1ccc2nc(C)cc(NCCN3CCOCC3)c2c1 | 12.3
32 | CCN(CC)S(=O)(=O)c1ccc(C2CNC(=O)C2)cc1 (stereo not shown) | -53.8
33 | O=C(COC(=O)CC(c1ccccc1)c1ccccc1)Nc1ccc(F)c(F)c1 | 1.93
34 | Cc1cc(=S)[nH]c2c(C)cccc12 | 15.9
35 | COc1ccc(CCNC(=O)C(=O)Nc2ccc3c(c2)OCCO3)cc1OC | 14.4
36 | COc1ccc(N2CCN(CCC(=O)c3ccc4ccccc4c3)CC2)cc1 | 11.4
37 | CC(C)CC1NC(=O)N(CC(=O)NC2CCCc3ccccc32)C1=O (stereo not shown) | 9.38
38 | COCc1cc(CN2CCN(CCc3ccccc3)C(CCO)C2)ccc1OC (stereo not shown) | -32.3
39 | CC(=O)Nc1ccc2c(c1)nc(CCN1CCN(c3ccccn3)CC1)n2C | 12
40 | CC(C(O)c1ccc(O)cc1)N1CCC(Cc2ccccc2)CC1.O=C(O)C(O)C(O)C(=O)O (stereo not shown) | -33.4
41 | COc1nc(NC2CCCCC2)nc(NC(C)(C)C)n1 | 4.9
42 | O=C(CCS(=O)(=O)c1ccc2c(c1)NC(=O)CO2)NCCc1ccccc1 | 9.02
43 | COc1ccc(-c2[nH]ncc2CN2CCC(OCc3cccnc3)CC2)c(F)c1 | -10.6
44 | COc1ccc(C(=O)N2CCN(c3ccc([N+](=O)[O-])c(-n4nc(C)cc4C)c3)CC2)cc1 | -80.6
45 | COc1ccccc1NC(=O)CN1CCN(CC(=O)Nc2ccc(C)c(F)c2)CC1 | -49.1
46 | Cl.O=C(c1ccc(Cl)cc1)N1CCN(CCc2ccccn2)CC1 | -53.7
47 | CCOC(=O)C1CCN(Cc2ccc(-c3ccccc3)cc2)CC1 | 8.54
48 | Cl.O=C(NCCCn1ccnc1)c1ccc(S(=O)(=O)N2CCCCCC2)cc1 | 9.74
49 | CCN(CC)CC(=O)c1c[nH]c2ccc(OC)cc12 | 3.98
50 | COc1ccc(C2CC(=O)C(C=NCCO)=C(O)C2)cc1OC (stereo not shown) | 13.4

Row | SMILES | hERG current change (%, negative = inhibition) at 1uM [%]
51 | Cc1cc2cc(C(c3nnnn3Cc3ccco3)N3CCCCC3)c(=O)[nH]c2cc1C (stereo not shown) | 6.29
52 | CCn1c2ccc(F)cc2c2nc3ccccc3nc21 | 10.2
53 | COc1ccc(N2CCN(C(=O)c3oc4ccccc4c3NC(=O)Cc3cccc(OC)c3)CC2)cc1 | 3.16
54 | CC(C)[C@@H](C(=O)NC1CCN(Cc2ccccc2)CC1)N1C(=O)N2CCc3c([nH]c4ccccc34)[C@@]2(C)C1=O | -4.75
55 | C=CCn1c(SCC(=O)N(CC)C2CCS(=O)(=O)C2)nc2sc3c(c2c1=O)CCC3 (stereo not shown) | -37.5
56 | Cc1cc(C)c2cc(C#N)c(SCC(=O)NCC3CCCO3)nc2c1 (stereo not shown) | -2.04
57 | Cc1ccc(N2C(=O)CC(N3CCN(c4ccccn4)CC3)C2=O)cc1 (stereo not shown) | -8.68
58 | COc1cc(CN(C)CC2CCCN(CCc3cccc(C(F)(F)F)c3)C2)ccc1O (stereo not shown) | 2.96
59 | Cc1nn2cc(-c3ccc(Cl)cc3)cnc2c1Cl | 13.1
60 | Cc1cc(C(=O)NC2CCCCC2)on1 | 10.2
61 | CC(C)(C)c1ccc(C(=O)NCCc2ccccc2)cc1 | 6.65
62 | Nc1ccc(OCc2ccccc2)cc1 | 10.7
63 | O=C(CCS(=O)(=O)Cc1ccccc1)N1CCN(c2ccc([N+](=O)[O-])cc2)CC1 | -81
64 | COc1ccc(C[C@@H]2CN3C(=NC[C@@H]3C)N2CCNC(=O)c2ccc(C)c(Br)c2)cc1 | -64.9
65 | COc1ccc(CCNC(=O)C2CCN(C(=O)c3ccc(OC)c(OC)c3)CC2)cc1 | 13.3
66 | CC(=O)n1cc(/C=N/NC(=O)c2cccc(O)c2)c2ccccc21 | 13.7
67 | CCOC(=O)C(C)n1cnc2c(nnn2Cc2ccc(C)cc2)c1=O (stereo not shown) | 11.6
68 | Cc1coc2cc3oc(=O)c(CCC(=O)N4C[C@H]5C[C@@H](C4)c4cccc(=O)n4C5)c(C)c3cc12 | -16.8
69 | COc1ccccc1CCNCc1ccc(OC)c(OCc2ccccc2)c1 | -29.4
70 | CC(C)N(CCn1c(SCC(=O)N2CC(=O)Nc3ccccc32)nc2ccccc2c1=O)C(C)C | -72.5
71 | O=C(c1ccc(OC2CCN(C/C=C/c3ccccc3)CC2)cc1)N1CCCC1 | -27.1
72 | CC1CCC/C(=C\Nc2ccc(C(=O)O)c(O)c2)C1=O (stereo not shown) | 9.19
73 | CC(C)CC(=O)Nc1nc2ccc(S(C)(=O)=O)cc2s1 | 4.38
74 | COc1ccc(CC[NH+](C)CCCN2CC(c3ccccc3)CC2=O)cc1OC.O=C([O-])C(=O)[O-] (stereo not shown) | -61.9
75 | Cc1cccc(CSc2ccc3nnc(-c4cccnc4)n3n2)c1 | -16

Row | SMILES | hERG current change (%, negative = inhibition) at 1uM [%]
76 | O=c1[nH]nc(Cc2ccc(-c3cccc(Cl)c3)o2)c2ccccc12 | 6.53
77 | CCCN1CCC(=O)N([C@H](COc2ccccc2)c2ccccc2)CC1 | -76.5
78 | O=C(CSc1nnc(-c2cccnc2)n1-c1ccccc1)Nc1ccccc1 | -44.9
79 | COC(=O)c1[nH]c2ccc(Br)cc2c1NC(=O)CN1CCN(C2CCCCC2)CC1 | -85.1
80 | CCOc1ccc(N(CC(=O)N/N=C/c2cccnc2)S(C)(=O)=O)cc1 | 12.9
81 | COc1cc2c(cc1OC)C(=S)NC(C)(C)C2 | 14.8
82 | COc1ccc(CC(=O)NNS(=O)(=O)c2ccc([N+](=O)[O-])cc2)cc1OC | 16
83 | N#Cc1ccc(C(=O)Nc2cc(-c3ccccc3)nn2-c2ccccc2)cc1 | 0.56
84 | Cc1oc(-c2cccc(Cl)c2)nc1CN1CCC(C(=O)NCc2cccnc2)CC1 | -13
85 | CCN(CC)C(=O)C1CCN(S(=O)(=O)c2ccc(-n3cnnn3)cc2)CC1 | 3.52
86 | NC(=O)C1CCN(CC(=O)Nc2ccccc2C(=O)NC2CC2)CC1 | 10.7
87 | COc1cc(CN2CCC(CO)(CCOc3ccccc3)CC2)cc(OC)c1OC | 3.71
88 | O=C1CC2(CCN(C(=O)c3c(F)cccc3Cl)CC2)Oc2ccccc21 | -4.7
89 | O=C(CN(c1ccc([N+](=O)[O-])cc1)S(=O)(=O)c1ccccc1)N1CCCCC1 | -0.85
90 | CN(C)c1ccc(NS(=O)(=O)c2ccc(Cl)cc2)cc1 | 6.28
91 | COc1cccc(C(=O)CN2CCN(S(=O)(=O)c3cccc([N+](=O)[O-])c3)CC2)c1 | 6.87
92 | CCCCNC(C(=O)Nc1ccc([N+](=O)[O-])cc1Br)c1ccccc1 (stereo not shown) | 10.5
93 | C=CC[n+]1c(/C=C2\C=Cc3cc(C)ccc3N2CC)ccc2ccccc21.[Br-] | -92.1
94 | CC(C)=CCCC(C)CN1CCC(n2nccc2NC(=O)c2ccccc2)CC1 (stereo not shown) | -52.2
95 | NC(=O)NCc1ccc(F)cc1 | 4.8
96 | CCOc1ccc(NC(=S)N2CCC(NC(=O)c3ccccc3)CC2)cc1 | -3.48
97 | Cc1csc(NC(=O)CSc2nnc(C)c(=O)n2N)n1 | 1.29
